From PubChem BioAssay (Tox21)
Results filed as inconclusive are left out. Activity calls are given as the source filed them. Unless noted, calls come from the whole dose curve; as a rule, active = well fitted curve in the direction sought with a large enough effect in the repeat runs; inconclusive = weak or mixed curves; inactive = no such curve, though single readings can be large; an effect the other way counts as inactive or inconclusive.

Experiments:
[1] = qHTS assay to identify small molecule agonists of the vitamin D receptor (VDR) signaling pathway - cell viability counter screen (AID 743224); note: nearly all actives have a fitted effect of over 50% in size
Summary of the method: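 Here cell health was gauged by luminescent ATP detection (CellTiter-Glo, 30 min RT) in VDR-bla cells that had been incubated with test compounds for 16 h at 37C and 5% CO2.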

[2] = qHTS assay to identify small molecule antagonists of the vitamin D receptor (VDR) signaling pathway - cell viability counter screen (AID 743225); note: nearly all actives have a fitted effect of over 50% in size
Summary of the method: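 Luminescent cell viability (CellTiter-Glo) in VDR-bla HEK 293T cells after 16 h compound exposure at 37C in the presence of 3 nM final 1-alpha,25-dihydroxy vitamin D3.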

[3] = qHTS assay to identify small molecule agonists of the NFkB signaling pathway - cell viability counter screen (AID 1159515; calls by dose curve; note: nearly all actives have a fitted effect of over 55% in size)
Summary of the method: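 5 hr compound treatment of NFkB-bla ME-180 cells (2,000/well, seeded overnight beforehand), followed by reporter substrate for 1.5 hr. CellTiter-Glo added afterward; luminescence after 30 min RT.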

[4] = qHTS assay to identify small molecule antagonists of the retinoid-related orphan receptor gamma (ROR-gamma) signaling pathway - cell viability counter screen (AID 1159520); note: nearly all actives have a fitted effect of over 50% in size
Summary of the method: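 Cytotoxicity was read from cellular ATP (CellTiter-Glo luminescence) after 16 hr at 37 C with 1 uM doxycycline induction. The inducer was added 2 hr after compound transfer to Tet-on ROR gamma CHO cells.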

[5] = biological target: Nuclear receptor ROR-gamma (Homo sapiens) (UniProt P51449); test: qHTS assay to identify small molecule antagonists of the retinoid-related orphan receptor gamma (ROR-gamma) signaling pathway (AID 1159521; note: nearly all actives have a fitted effect of over 50% in size; note: potency is the fitted concentration of half-maximal effect)
Summary of the method: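 CHO cells expressing RORγ under a TET-on promoter, luciferase under RORE control. Dox 1 uM final, 16 h; compounds added 2 h prior. Luminescence decrease measured.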

[6] = qHTS assay to identify small molecule agonists of the AP-1 signaling pathway - cell viability counter screen (AID 1159525; calls by dose curve; note: nearly all actives have a fitted effect of over 55% in size; note: potency is the fitted concentration of half-maximal effect)
Summary of the method: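 Luminescent ATP readout (Cell Titer Glo, 30 min RT), normalised to DMSO and tetra n-octyl ammonium bromide controls. Cells were ME-180 AP-1-bla in 0.5% dialyzed FBS Opti-MEM, with a 5 h, 37 °C compound exposure.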

[7] = qHTS assay to identify small molecule agonists of the AP-1 signaling pathway (AID 1159526; calls by dose curve)
[8] = biological target: Retinoic acid receptor RXR-alpha (Homo sapiens) (UniProt P19793); test: qHTS assay to identify small molecule agonists of the RXR signaling pathway (AID 1159527; calls by dose curve; note: nearly all actives have a fitted effect of over 35% in size)
Summary of the method: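 Beta-lactamase reporter assay, agonist format. Engineered HEK 293T line, charcoal-stripped FBS at 2%, overnight (16 hr) exposure, fluorescence at 460 and 530 nm after 405 nm excitation.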

[9] = qHTS assay to identify small molecule agonists of the RXR signaling pathway - cell viability counter screen (AID 1159529); note: nearly all actives have a fitted effect of over 50% in size; note: potency is the fitted concentration of half-maximal effect
Summary of the method: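 Same-well viability check after the LiveBLAzer FRET read: CellTiter-Glo added, luminescence measured after 30 min at room temperature. Reporter HEK 293T cells had been treated with compounds for 16 hr following a 5 hr preincubation.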

[10] = qHTS assay to identify small molecule antagonists of the retinoid acid receptor (RAR) signaling pathway - cell viability counter screen (AID 1159551); note: nearly all actives have a fitted effect of over 35% in size
Summary of the method: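 Seed C3RL4 cells; next day add compound, then retinol to 1 uM final; incubate 6 h at 37 C; add CellTiter-Glo; read luminescence after 30 min at RT.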

[11] = qHTS assay to identify small molecule antagonists of the retinoic acid receptor (RAR) signaling pathway (AID 1159552; note: nearly all actives have a fitted effect of over 50% in size; note: potency is the fitted concentration of half-maximal effect)
Summary of the method: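 Readout: luciferase luminescence, 30 min post-reagent at RT. Setup: C3RL4 RARE reporter cells, compounds plus retinol 1 uM final, 6 hr incubation at 37 C and 5% CO2.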

[12] = qHTS assay to identify small molecule agonists of the retinoic acid receptor (RAR) signaling pathway (AID 1159553); conditions: C3RL4 RARE luciferase reporter, agonist, 6 h; activation: at 73.3 µM (top of the series); note: potency is the fitted concentration of half-maximal effect
Summary of the method: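 Activation of retinol signaling was monitored via a RARE luciferase reporter in C3RL4 cells. After 6 hr compound treatment at 37 C, detection reagent was added for 30 min at room temperature before luminescence reading.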

[13] = qHTS assay to identify small molecule agonists of the endoplasmic reticulum stress response signaling pathway (AID 1159516; active = well fitted activation curve with a large enough effect in the signal ratio in the repeat runs, not every such curve was filed as active; the % refers to the signal ratio)
Summary of the method: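 Reporter HeLa cells (ESRE-beta-lactamase) underwent 5 hr compound incubation at 37 C and 5% CO2 in quantitative HTS format. Detection followed 2 hr of FRET substrate loading at room temperature.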

[14] = qHTS assay to identify small molecule agonists of the endoplasmic reticulum stress response signaling pathway - cell viability counter screen (AID 1159517; calls by dose curve)
Summary of the method: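 Cells, HeLa ESRE-bla; density, 1,500/well; dosing, 5 hr at 37 C, 5% CO2; readout, CellTiter-Glo luminescence after 30 min RT.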

Measured: Potency

Chain of Retinoic acid receptor RXR-alpha (Homo sapiens) (P19793 whole entry, looked up): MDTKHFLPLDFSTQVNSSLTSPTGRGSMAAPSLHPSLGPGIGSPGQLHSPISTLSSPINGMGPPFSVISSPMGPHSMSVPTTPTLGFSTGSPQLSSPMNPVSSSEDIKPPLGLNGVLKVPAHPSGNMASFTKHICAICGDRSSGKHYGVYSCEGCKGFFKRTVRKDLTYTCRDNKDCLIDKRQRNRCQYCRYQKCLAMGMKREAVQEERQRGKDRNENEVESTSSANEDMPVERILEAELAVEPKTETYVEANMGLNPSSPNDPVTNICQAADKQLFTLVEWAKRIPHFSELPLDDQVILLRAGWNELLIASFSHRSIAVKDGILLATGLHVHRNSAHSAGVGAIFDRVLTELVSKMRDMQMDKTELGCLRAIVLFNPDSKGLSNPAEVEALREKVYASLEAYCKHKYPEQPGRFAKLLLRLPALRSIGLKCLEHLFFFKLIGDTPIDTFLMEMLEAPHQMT

CCOC(=O)/C=C/C(=O)OCC
not listed: [13] | [14]
inactive: all other assays above

N#CCc1ccc(Cl)cc1Cl
not listed: [3]
inactive: all other assays above

CC(C)(C)CC(=O)OCC(=O)[C@@]1(O)CC[C@H]2[C@@H]3CCC4=CC(=O)C=C[C@]4(C)[C@H]3[C@@H](O)C[C@@]21C
active: [5] 26.6 µM | [11] 33.5 µM
inactive: [13] | [4] | [7] | [10] | [12]

CC(C)c1nc(CN(C)C(=O)N[C@H](C(=O)N[C@@H](Cc2ccccc2)C[C@H](O)[C@H](Cc2ccccc2)NC(=O)OCc2cncs2)C(C)C)cs1
inactive: [1] | [4] | [5] | [7] | [10] | [11] | [12]
active: [6] 19 µM | [9] 9.52 µM

NCCNCCO
not listed: [2] | [3]
inactive: all other assays above

COc1ccccc1N1CCN(CCCCNC(=O)c2ccc(-c3ccc(C(C)=O)cc3)cc2)CC1
not listed: [3] | [5] | [8]
inactive: all other assays above

CC(C)(c1ccccc1)c1ccccc1
not listed: [3] | [11] | [14]
inactive: all other assays above

O=C(O)CCC(=O)C(=O)O
not listed: [2] | [3]
inactive: all other assays above

CCN(CC)CCNC(=O)COc1ccc(OC)cc1
not listed: [5] | [13]
inactive: all other assays above

C=CC(=O)[O-].C=CC(=O)[O-].[Zn+2]
not listed: [3] | [7] | [8] | [12] | [13]
inactive: all other assays above

c1ccc2sc(SN(C3CCCCC3)C3CCCCC3)nc2c1
not listed: [3] | [8] | [11] | [12]
inactive: all other assays above

Cc1ccc(OC(=O)c2ccccc2O)cc1
active: [12] 6.86 µM
not listed: [1] | [2] | [3] | [6] | [8]
inactive: all other assays above

CCCCCC#CC(=O)OC
not listed: [3] | [8] | [11] | [12]
inactive: all other assays above

CC(CCC(=O)O)C(=O)O (centres undefined)
not listed: [3] | [10]
inactive: all other assays above
